Compound activity as filed in PubChem.
AMA1-RON2 inh: AMA1-RON2 (P. falciparum) interaction inhibition; AlphaScreen AMA1-biotinylated RON2 peptide binding; Potency, µM (top dose mostly 58.2 µM), for inactives: top-dose activity change, negative = inhibition, actives largely listed as inhibitors; hit rate 0.2% among 360,000; AID 720542; active = well fitted inhibition curve with a large enough effect; inconclusive = small, poorly fitted or top-dose-only effect; inactive = no such curve, though single readings can be large or run the other way;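 also: potency is read from the fitted curve at half-maximal effect; 0% = vehicle wells and -100% = peptide control; nearly all actives have a fitted effect of over 45% in size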
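AMA1 (3D7) with his tag at 25 nM final met compounds first, then biotinylated RON2 peptide at 25 nM; detection used donor plus acceptor beads, 10 µg/mL apiece, read by AlphaScreen after 30 min at room temperature.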
Cycloheximide cs: counter-screen hit for Shiga toxin inhibitors, cycloheximide; max response, %; hit rate 12% among 300,000; cell reporter, cycloheximide protein synthesis inhibition counterscreen; in the data active = max response mostly above about 13%, no sharp cut-off; inactive = mostly below about 14%; also: read at 38.3 µM for the half of the compounds with a filed dose; 0% is about no effect
Marburg entry inh: blocks Marburg virus binding to or entry into cells | Marburg virus pseudotyped entry inhibition, cell reporter | Potency, µM (titrated, usually from 37.8 µM), inactives show top-dose activity change, negative = inhibition, usual class: inhibitors | hit rate 1.8% among 300,000 | AID 540276; calls by dose curve; tested in HEK293 cells; also: potency is read from the fitted curve at half-maximal effect; % is scaled to controls: 0 for no effect and ±100 for the full control effect
Shiga inhibitor: blocks Shiga toxin action in Vero cells; Vero cells, Shiga toxin protein synthesis inhibition reporter; inhibition, % at 38.7 µM; hit rate 9.2% among 290,000; in the data active = inhibition mostly above about 28%, no sharp cut-off; inactive = mostly below about 43%; also: 0% is about no effect
Lassa entry inh: inhibitors of Lassa virus binding or cell entry. Potency, µM (titrated, usually from 37.9 µM), inactives show top-dose activity change, negative = inhibition, most hits filed as inhibitors. hit rate 1.2% among 300,000. AID 540256. Lassa virus pseudotype entry inhibition, cell reporter; calls by dose curve; tested in HEK293 cells; also: potency is read from the fitted curve at half-maximal effect; % is scaled to controls: 0 for no effect and ±100 for the full control effect; nearly all actives have a fitted effect of over 50% in size
An asterisk follows results filed as active; ? = inconclusive; . = no result shown; [ ] = another dose, or the depositor's remark. Only a selection was taken, and hits are over-represented in it overall.

SMILES | AMA1-RON2 inh | Cycloheximide cs | Marburg entry inh | Shiga inhibitor | Lassa entry inh
CCOC(=O)N1N=C(c2ccc(OC)cc2)CC1(O)C(F)(F)F (centres undefined) | -9% | 42* | . | 49* | .
COc1ccc2ccc(OCC(=O)Nc3cc(C)on3)cc2c1 | -1% | . | . | . | .
Cc1nc2cc3c(cc2c(C)c1C(=O)OC(C)C)OCO3 | -11% | 40* | 2% | 29* | 0%
CCc1cc(C(=O)N/N=C/c2ccc(OC)cc2)c2ccccc2n1 | -5% | -2 | ? | -3 | ?
Cc1ccc(OCCCCN2CCC(C)CC2)cc1 | -4% | 6 | ? | 22 | ?
O=C(O)CCc1ccc(-c2ccccc2)n1-c1cccc(O)c1 | -4% | 23* | -1% | 54* | 2%
COc1ccc(C(=O)NC(=S)Nc2cccc(S(=O)(=O)N3CCOCC3)c2)cc1 | 33% | -3 | -19%[46.1 µM] | 1 | ?
COC(=O)Cc1ccc(OCc2ccc(Cl)nc2)cc1 | 9% | 37* | -6%[46.1 µM] | 52* | ?
Cn1cccc1/C=N/N1CCN(c2ccccn2)CC1 | -4% | 38* | ? | 61* | 13%
N/C(=N\OS(=O)(=O)c1ccc(Cl)cc1)c1ccccn1 | 70% | 17* | ? | 56* | -20%
O=C(N/N=C\c1ccc(S(=O)(=O)O)o1)c1ccc2c(c1)OCO2 | 0% | -3 | . | -4 | .
COc1ccc(CCNc2nc(SCc3ccccc3Cl)nc3ccccc23)cc1OC | . | . | . | . | -1%[46.1 µM]
COc1cc(OC)c2ccc(=O)oc2c1C(CC(=O)N1CCOCC1)c1ccc(N(C)C)cc1 (centres undefined) | -4% | -4 | . | -15 | .
Cc1cccc(NC(=O)C2CCCN(S(=O)(=O)c3c(C)noc3/C=C/N(C)C)C2)c1C (centres undefined) | . | . | 2%[46.1 µM] | . | -8%[46.1 µM]
CCOc1ccc(-c2cc(C(=O)NN=C3CCN(C)CC3)[nH]n2)cc1 | 84% | 25* | ? | 60* | ?
O=c1cc(-c2ccccc2)n2c(SCc3ccc(Br)cc3)nnc2[nH]1 | . | . | . | . | 3%[46.1 µM]
C=CCNc1nc(-c2ccc(Cl)cc2)cs1 | -17% | 64* | -9% | 130* | 11%
COc1ccc2c(CC(=O)Nc3nccs3)coc2c1 | -4% | 31* | ? | 77* | 0%
COc1ccc(S(=O)(=O)NCC(c2ccco2)S(=O)(=O)c2cccs2)cc1F (centres undefined) | . | . | . | . | -9%[46.1 µM]
Cc1ccc(N2CCN(C(=O)c3cn(C)c4ccc(S(=O)(=O)N5CCCC5)cc4c3=O)CC2C)cc1 (centres undefined) | . | . | -20%[46.1 µM] | . | -10%[46.1 µM]
Cc1cc(C(=O)COc2ccccc2C(N)=O)c(C)n1C1CC1 | -8% | 40* | . | 106 | .
CC1SC(c2ccc(F)cc2)N(CCc2ccccc2)C1=O (centres undefined) | 0% | 24* | 0%[46.1 µM] | 42* | 3%[46.1 µM]
COc1ccc(S(=O)(=O)N2CCN(C)CC2)cc1C(=O)Nc1ccccc1 | -3% | -2 | ? | -5 | -3%[46.1 µM]
NC(=O)c1c(NC(=O)c2cnccn2)sc2c1CCCC2 | 69% | 16* | ? | 32 | 6%
Cc1c(C(=O)N/N=C/c2cccnc2)sc(=S)n1C | 27% | -4 | ? | -2 | ?
SMILES | AMA1-RON2 inh | Cycloheximide cs | Marburg entry inh | Shiga inhibitor | Lassa entry inh
CC(C)C(=O)Nc1sc2c(c1C(N)=O)CCN(Cc1ccccc1)C2 | -3% | -1 | . | -2 | .
CNC(=O)c1ccc2snnc2c1 | 20% | -3 | . | -7 | .
Cc1ccc(NC(=O)c2cc3cccc([N+](=O)[O-])c3[nH]2)cc1 | -3% | 46* | . | 84* | .
S=C(NCCc1ccccn1)Nc1ccccc1 | 15% | 22* | . | 34* | .
COc1ccc(CCNC(=O)c2cccc(S(=O)(=O)N3CCCCC3)c2)cc1 | 4% | -2 | -25%[46.1 µM] | -4 | -22%[46.1 µM]
Cc1onc(-c2ccccc2Cl)c1C(=O)Nc1ccccc1C(N)=O | 0% | -2 | -19% | -10 | -5%
CC1NC(=O)NC1CCCCCC(=O)NCCc1ccccc1 (centres undefined) | 1.5µM* | 2 | 21% | 3 | ?
Cc1nn2c(NCCCN(C)C)c3c(nc2c1-c1ccccc1)CCC3 | 0% | -3 | -23% | -22 | -15%
COc1ccc(C2/C=C\CN(C(=O)C3CCCCC3)C(C)C(=O)N2Cc2ccc(F)cc2)cc1 (centres undefined) | . | -10 | . | -3 | .
Cn1c(=O)c2c(nc(N/N=C/c3ccc(OC(=O)c4ccco4)cc3)n2Cc2ccccc2)n(C)c1=O | 23% | -5 | ? | 6 | 10µM*
COc1ccc(C)cc1NC(=O)C(=O)NCCc1sc(-c2ccc(Cl)cc2)nc1C | . | . | . | . | 9%[46.1 µM]
Cc1nc2ccc(C(=O)Nc3ccccc3Cl)cc2s1 | -15% | 50* | . | 118* | .
O=C(O)c1cc(N/N=C2/CC(c3ccccc3)Oc3ccccc32)ccc1Cl (centres undefined) | -6% | 40* | ? | 54* | 2%
O=C(Nc1ccc(F)cc1F)c1cc(CN2CCOCC2)on1 | . | . | . | . | 5%[46.1 µM]
Cc1ccc(S(=O)(=O)N2[C@@H](c3ccc(Br)cc3)C(C(=O)O)=C[C@H]2C(C)(C)C)cc1 | 3% | . | . | . | .
COC(=O)c1ccc(/C=C2/SC(=S)N(CCCC(=O)Nc3ccc(O)cc3)C2=O)cc1 | 0% | 11 | . | -10 | .
CCOC(=O)c1cccc(NC(=O)CSc2nncn2-c2ccccn2)c1 | 7% | -3 | -27%[46.1 µM] | 23 | .
Cc1c(C(=O)Nc2ccccn2)oc2ccccc12 | -5% | 47* | ? | 109* | -8%
CCOc1ccc(N2C(=O)CC(Sc3nc(C)cc(C)n3)C2=O)cc1 (centres undefined) | -1% | 6 | 4% | -2 | 11%
CC(C)OC(=O)N(C)c1ccc(C(O)(C(F)(F)F)C(F)(F)F)cc1 | 0% | 20* | 4% | 37 | ?
COCCCNC(=O)CSc1nc(-c2ccc(OC)cc2)[nH]c1-c1ccc(OC)cc1 | . | . | 4%[46.1 µM] | . | 6%[46.1 µM]
CCOC(=O)c1cc(C)sc1NC(=O)CSc1nccn1C | -2% | 50* | 28% | 111* | -12%
CCOCCc1nn2c(=O)cc(COC(=O)Cc3ccccc3)nc2s1 | . | . | . | . | 6%[46.1 µM]
COc1ccc(CCNC(=O)CSc2cn(CCNC(=O)c3ccccc3F)c3ccccc23)cc1OC | . | . | ? | . | -10%[46.1 µM]
COc1ccc2nc(Nc3ccccc3OC)sc2c1 | 5% | 32* | ? | 90* | ?
SMILES | AMA1-RON2 inh | Cycloheximide cs | Marburg entry inh | Shiga inhibitor | Lassa entry inh
CCOc1oc(-c2ccc(OC)cc2)nc1C(F)(F)F | 15% | 3 | 19% | 32 | -1%
O=C(Cn1nnc(-c2ccccc2F)n1)N1CCCCC1 | 7% | 35* | . | 50* | .
CC(C)CN1C(=O)c2ccc(C(=O)Nc3ccccn3)cc2C1=O | 0% | 34* | 18% | 26 | 15%
CCOC(=O)CN(Cc1ccccc1)C(C(=O)NC1CCCCC1)c1ccc(C)cc1 (centres undefined) | . | . | -1%[46.1 µM] | . | 4%[46.1 µM]
CN(c1ccccc1)P(=O)(N(C)c1ccccc1)N(C)c1ccccc1 | -3% | -4 | . | 5 | .
Cc1sc(NC(=O)C2CCCCC2C(=O)O)c(C(N)=O)c1-c1ccccc1 (centres undefined) | -4% | 38* | ? | 40* | -9%
CN(CCOC(=O)c1ccc2c(c1)OCCO2)C(C)(C)C | -1% | 17* | -12% | 23 | 8%
